# Test results taken from PubChem BioAssay AID1952 (The Scripps Research Institute Molecular Screening Center, 2009).
# The campaign covered roughly 2,400 compounds. About 1,200 (50%) were called active. Rule as the data show it: active = inhibition above about 24%; inactive = the rest. The set was probably picked from earlier hits. Not all results are given here.
# Target: Neuropeptides B/W receptor type 1 (Homo sapiens) (UniProt P48145)
# Assay: blockers of human NPBW1 receptor – cell-based, fluorescence, single concentration, confirmation (AID 1952);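 also: stimulated with the GPR7 agonist NPW; 0% = agonist plus vehicle and 100% = vehicle alone without agonist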
# Conditions: GPR7-expressing cells, calcium fluorescence antagonist mode; at 4.4 µM; active compounds read high
# Chain of Neuropeptides B/W receptor type 1 (Homo sapiens) (P48145 whole entry, looked up): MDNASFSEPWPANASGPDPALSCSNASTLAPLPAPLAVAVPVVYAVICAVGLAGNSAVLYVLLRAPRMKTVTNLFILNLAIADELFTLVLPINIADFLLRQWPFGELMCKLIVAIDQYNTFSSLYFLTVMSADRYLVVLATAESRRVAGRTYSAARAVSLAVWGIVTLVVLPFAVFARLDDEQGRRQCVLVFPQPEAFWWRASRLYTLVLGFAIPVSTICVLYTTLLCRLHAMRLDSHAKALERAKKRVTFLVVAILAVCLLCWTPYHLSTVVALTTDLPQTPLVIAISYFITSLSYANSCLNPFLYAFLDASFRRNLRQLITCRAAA
row,Compound,inhibition
1,CN(C)S(=O)(=O)N1CCC(Oc2cccc(C(=O)NCCCC3CCCC3)c2)CC1,40.1% (active)
2,COc1ccc([N+](=O)[O-])cc1N(CC(O)CN(CC(C)C)CC(C)C)S(=O)(=O)c1ccc(C)cc1 (stereo not given),31.9% (active)
3,O=C(Nc1ccccc1F)c1ccc2c(c1)OCO2,-16.6% (inactive)
4,COCCN(Cc1cc2cc3c(cc2nc1Cl)OCO3)C(=O)c1cccc(C)c1,-7.71% (inactive)
5,O=C(Nc1ccc2c(c1)OCO2)C1CC(c2c(F)cccc2Cl)=NO1 (stereo not given),8.85% (inactive)
6,CCOC(=O)C1CSC(CC(=O)Nc2ccc(OCC)cc2)C(=O)N1 (stereo not given),2.35% (inactive)
7,O=C(Cc1ccc(Cl)cc1)NC(=S)Nc1ccccc1O,84.5% (active)
8,Cc1ccc2[nH]cc(CCNC(=O)c3ccc([N+](=O)[O-])cc3)c2c1,40.7% (active)
9,CCOc1ncccc1C(=O)NCCc1ccc(OC)cc1,15% (inactive)
10,CCc1c(C)nc2c(-c3ccccc3)c(C)nn2c1Nc1ccc(NC(C)=O)cc1,4.93% (inactive)
11,CCN(CC)CCOCCOc1ccc(Cl)c2ccccc12,20.8% (inactive)
12,COc1cc(OC)cc(C(=O)N[C@H](C(=O)OCC(=O)NC(C)c2ccccc2)C(C)C)c1 (stereo not given in full),79.4% (active)
13,Cc1ccc(NC(=O)CN2CCC3(O)CCCCC3C2c2ccc3c(c2)OCO3)c(C)c1 (stereo not given),19.6% (inactive)
14,CN(C)CCCN(C(=O)c1ccc(S(=O)(=O)N2CCCc3ccccc32)cc1)c1nc2ccc(F)cc2s1,73% (active)
15,Nc1nnc(SCC(=O)Nc2ccc3nc(SCC(=O)Nc4ccccc4)sc3c2)s1,59.8% (active)
16,CCCCCCCCCCOC(=O)Cn1c(COc2cccc(OC)c2)[n+](C)c2ccccc21,78.9% (active)
17,Cc1cc(OCc2ccc(C(=O)Nc3ccc(C(=O)O)cc3)o2)ccc1Cl,44.9% (active)
18,Cc1cccc(CS(=O)(=O)c2ncc(Cl)c(C(=O)Nc3ccc(F)cc3)n2)c1,51.2% (active)
19,COc1ccccc1Oc1ccc(S(=O)(=O)Nc2cccnc2)cc1,16.8% (inactive)
20,CCn1c2ccc(F)cc2c2nnc(SCCN3CCOCC3)nc21,-14.4% (inactive)
21,O=C(NC(=O)c1ccccc1)Nc1ccccc1O,12.2% (inactive)
22,Cc1ccc(S(=O)(=O)n2cnc3ccccc32)c(C)c1,-4.27% (inactive)
23,CCN1CCN(c2ccc([N+](=O)[O-])cc2C(=O)c2ccc(Cl)cc2)CC1,39.6% (active)
24,Cc1ccccc1CN1C(=O)c2ccccc2Sc2ccc(C(=O)NCCCN3CCOCC3)cc21,42.4% (active)
25,c1ccc(C2CNCc3c2ccc2ccccc32)cc1 (stereo not given),89.5% (active)
